Screening data (PubChem BioAssay)
FLuc inh: inhibitors of firefly (Photinus pyralis) luciferase | purified P. pyralis luciferase, luminescence, biochemical | Potency, µM (doses to about 115 µM), usual class: inhibitors | 76,000 tested, 2.5% active; active means well fitted curve in the direction sought with a large enough effect; inconclusive means small, poorly fitted or top-dose-only effect, or another doubt; inactive means no such curve, though single readings can be large; an effect the other way counts as inactive or inconclusive; further: on the % scale 0 is the no-effect control and ±100 the full control effect; nearly all actives have a fitted effect of over 65% in size
Target sequence (P08659 whole entry, looked up): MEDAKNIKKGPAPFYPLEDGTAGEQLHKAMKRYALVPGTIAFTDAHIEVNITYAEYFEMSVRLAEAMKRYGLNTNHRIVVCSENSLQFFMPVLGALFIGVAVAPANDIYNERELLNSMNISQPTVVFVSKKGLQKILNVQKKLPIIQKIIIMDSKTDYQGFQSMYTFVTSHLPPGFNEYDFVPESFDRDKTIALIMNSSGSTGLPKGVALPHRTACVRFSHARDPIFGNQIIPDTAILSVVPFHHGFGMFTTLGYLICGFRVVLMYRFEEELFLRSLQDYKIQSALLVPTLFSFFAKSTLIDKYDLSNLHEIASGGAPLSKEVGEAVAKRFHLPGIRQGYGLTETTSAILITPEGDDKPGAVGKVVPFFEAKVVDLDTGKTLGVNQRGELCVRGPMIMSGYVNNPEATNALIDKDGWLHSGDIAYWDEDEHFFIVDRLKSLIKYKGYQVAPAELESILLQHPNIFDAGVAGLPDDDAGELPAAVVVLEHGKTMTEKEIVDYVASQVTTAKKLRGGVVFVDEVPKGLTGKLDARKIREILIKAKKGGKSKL
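FLuc 10nM, D-luciferin 10uM, ATP 10uM, Mg acetate 10mM, Tris acetate pH 7.5, Tween/BSA; cpd qHTS; enzyme added last; CCD luminescence.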
HEK cytotox: kills HEK 293 cells; AID 1345083; Potency, µM (top dose mostly 115 µM), for inactives: top-dose activity change, negative = cytotoxicity, most hits filed as inhibitors; 94,000 tested, 6.6% active; HEK 293 viability, ATP luminescence (CellTiter-Glo), 48-72 h; active means well fitted curve in the direction sought with a large enough effect; inconclusive means small, poorly fitted or top-dose-only effect, or another doubt; inactive means no such curve, though single readings can be large; an effect the other way counts as inactive or inconclusive; further: on the % scale 0 is the no-effect control and ±100 the full control effect; nearly all actives have a fitted effect of over 60% in size
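CellTiter-Glo luminescence (cellular ATP) was read after 48 or 72 hr of compound exposure at 37 degree Celsius. Cells were HEK 293 plated at 250 cells/well.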
hNpr1 antagonist: antagonists of human natriuretic peptide receptor Npr1. Potency, µM (titrated, usually from 46.3 µM), without a hit: at the top dose activity change, negative = inhibition, usual class: inhibitors. 76,000 tested, 1.6% active. HEK293 hNpr1 GloSensor cGMP, ANP-stimulated luminescence. P16066; further: on the % scale 0 is the no-effect control and ±100 the full control effect; nearly all actives have a fitted effect of over 60% in size
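Compound pre-incubated 30 min at room temperature on GloSensor-loaded HEK293 cells stably carrying hNpr1 and the pGS-40F cGMP biosensor. Stimulation uses hNppA at 0.1 nM final; luminescence is taken at baseline and 20 min post-agonist.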
3T3 cytotox: kills NIH 3T3 cells | NIH 3T3 viability, CellTiter-Glo ATP luminescence, 48-72 h | Potency, µM (top dose mostly 96.7 µM), inactives show top-dose activity change, negative = cytotoxicity, usual class: inhibitors | 94,000 tested, 4.3% active | AID 1345082; active means well fitted curve in the direction sought with a large enough effect; inconclusive means small, poorly fitted or top-dose-only effect, or another doubt; inactive means no such curve, though single readings can be large; an effect the other way counts as inactive or inconclusive; further: on the % scale 0 is the no-effect control and ±100 the full control effect; nearly all actives have a fitted effect of over 55% in size
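ATP-dependent luminescence (CellTiter-Glo) served as the viability signal for NIH 3T3 cells treated with compound for 48 or 72 hr at 37 °C.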
NPR1 antag cnf: hNpr1 antagonism, confirmation assay | shares compounds with hNpr1 antagonist | 1,400 tested, 76% active | HEK293 hNpr1 cGMP GloSensor luminescence, ANP-stimulated | Potency, µM (series often up to 57.6 µM), for the others: at the top dose activity change, negative = inhibition, hits mostly inhibitors | AID 1347044; further: nearly all actives have a fitted effect of over 70% in size
NPR2 antag: selectivity test of Npr1 antagonists against human Npr2 | 1,400 tested, 67% active | Potency, µM (titrated, usually from 57.6 µM), inactives show at the top dose activity change, negative = inhibition, most hits filed as inhibitors | HEK293 hNpr2 GloSensor cGMP luminescence, CNP-stimulated | shares compounds with hNpr1 antagonist; further: nearly all actives have a fitted effect of over 70% in size
FLuc inh counter: counter-screen for Npr1 antagonists: firefly luciferase inhibitors; Potency, µM (top dose mostly 57.6 µM), for the others: at the highest dose activity change, negative = inhibition, hits mostly inhibitors; shares compounds with hNpr1 antagonist; 1,400 tested, 0.7% active; purified FLuc enzyme, luminescence, Km substrate; AID 1347047; active means well fitted curve in the direction sought with a large enough effect; inconclusive means small, poorly fitted or top-dose-only effect, or another doubt; inactive means no such curve, though single readings can be large; an effect the other way counts as inactive or inconclusive; further: 0% is about no effect
GloSensor cGMP: control cell line activity, Npr1 antagonist counter-screen; shares compounds with hNpr1 antagonist; HEK293 GloSensor cGMP, SNP-stimulated, luminescence; Potency, µM (series often up to 57.6 µM), for the others: top-dose activity change, negative = inhibition, usual class: inhibitors; 1,400 tested, 69% active; AID 1347051; further: on the % scale 0 is the no-effect control and ±100 the full control effect; nearly all actives have a fitted effect of over 70% in size
* hit, by the source's call; i = inactive; ? = inconclusive; . = not tested or not shown; [ ] = another dose, or the depositor's remark. The list is not random: actives were taken first. Their share in the collection is about 11%. Unless noted, the call rests on the fitted dose curve. Potency means the concentration at half of the fitted maximal effect.

SMILES	FLuc inh	HEK cytotox	hNpr1 antagonist	3T3 cytotox	NPR1 antag cnf	NPR2 antag	FLuc inh counter	GloSensor cGMP
O=C(Cc1c[nH]c2ncc(-c3cccc(CO)c3)cc12)NCc1cccnc1	i	-21.8%[172 µM]	-9.4%[70.6 µM]	?	.	.	.	.
Cc1ccc(SCCN(C)c2cc(C3CC(O)C3)nc(N)n2)cc1 (centres undefined)	i	28.2µM*	12.6µM*	?	24.3µM*	21.7µM*	4.3%	21.7µM*
OC1CC(c2cc(N3CCC(CCn4cccn4)CC3)ncn2)C1 (centres undefined)	i	?	7.94µM*	?	13.7µM*	12.2µM*	0.5%	9.68µM*
COc1ccc(-c2nnc(C[C@@H]3C[C@@H](C(C)C)[C@H](CNC(=O)c4cnccn4)C=C3C)o2)cc1	i	?	1.8%	-6.3%	.	.	.	.
COc1ccccc1-c1cccc(C(=O)N2CCC[C@H]2C(=O)N2CCN(C(C)=O)CC2)c1	.	-5.7%	.	-6.4%	.	.	.	.
Cc1ccccc1C(=O)N1CCCC(C(=O)N2CCC(N3CCOCC3=O)CC2)C1 (centres undefined)	.	1.5%	.	-2.0%	.	.	.	.
Fc1ccc(-c2noc([C@@H]3Cc4nc[nH]c4CN3CCCc3ccccc3)n2)cc1Cl	?	?	-12.3%	?	.	.	.	.
Cc1ccc2c(c1)nc1n2[C@@H](CNCc2ccccc2)COC1	i	?	?	112µM*	35.3µM*	?	-1.8%[86.2 µM]	?
O=C(c1ccccc1F)N1CCN(C(=O)c2nnn3c2COC(c2ccccc2)C3)CC1 (centres undefined)	i	?	-11.2%	-9.2%	.	.	.	.
COc1ccc(CN2C(=O)[C@@H]3C[C@@H](CN3C3CCCC3)Oc3ccccc32)cc1	i	?	?	?	-23.1%[86.2 µM]	?	-4.8%[86.2 µM]	-4.7%[86.2 µM]
O=C(NC1CCCC1)[C@H]1C[C@@H](O)[C@H](O)[C@@H]2N=C(Nc3ccc4c(c3)OCO4)S[C@@H]21	i	-12.2%[172 µM]	1.5%[70.6 µM]	-4.8%[174 µM]	.	.	.	.
CC(C)CCN1CCCC(c2nn(-c3ccccc3)c(=O)[nH]2)C1 (centres undefined)	i	-4.1%[172 µM]	-4.6%[70.6 µM]	-11.8%[138 µM]	.	.	.	.
Cc1nn(-c2ccc(C(C)(C)C)cc2)c(C)c1[C@@H]1C=C[C@@H](NC(=O)Nc2ccccc2)C1	i	?	-21.2%[70.6 µM]	?	.	.	.	.
N#Cc1cccc(C(=O)NC2CCCN(c3cc(-c4ccc(F)cc4)[nH]n3)C2)c1 (centres undefined)	i	?	?	?	.	.	.	.
O=C1NC(C(=O)Nc2ccc3c(c2)OCCO3)Cn2cccc21 (centres undefined)	?	-5.9%	1.5%	i	.	.	.	.
O=C(Nc1cccc(C(F)(F)F)c1)c1cc(-c2ccc[nH]2)n[nH]1	?	-4.6%	-23.6%	-3.0%	.	.	.	.
CCOC(=O)CNC(=O)N1CCC(N2C(=O)C3(CCCCC3)C2c2ccncc2)CC1 (centres undefined)	i	-8.4%	1.1%	-1.3%	.	.	.	.
CCOc1ccc(C(=O)N2CCC(Cc3nc(-c4ccc(F)cc4)no3)CC2)cc1OCC	i	?	3.98µM*	39.8µM*	3.85µM*	6.11µM*	2.5%	4.85µM*
O=C(CCc1conc1-c1cccc(F)c1)NCc1ccc(Cl)cc1	i	?	-8.0%	-26.3%	.	.	.	.
COc1ccc(C(=O)N2CCn3c(nn(-c4ccc(Cl)cc4)c3=O)C2)cc1	.	-11.3%	.	-19.8%	?	21.7µM*	0.0%	27.3µM*
COc1ccc(C(=O)NC2CCN(c3cc(-c4ccccc4)[nH]n3)C2)cc1F (centres undefined)	i	?	4.9%	?	.	.	.	.
N#Cc1ccc(CN2CCc3nc(C(=O)NCc4cccc(F)c4)oc3CC2)cc1	i	?	?	?	39.6µM*	?	2.5%[86.2 µM]	31.4µM*
CN1C[C@@H](NC(=O)Nc2cccc(C#N)c2)C[C@H]1c1nc(-c2ccc(Cl)cc2)no1	i	?	25.1µM*	39.8µM*	15.7µM*	25µM*	2.6%[86.2 µM]	17.7µM*
O=C(c1ccc2[nH]ccc2c1)N1CCCC(Cc2noc(-c3cnccn3)n2)C1 (centres undefined)	i	-1.5%	3.8%	-5.1%	.	.	.	.
O=C(NCc1ccccc1)c1nc2c(o1)CCN(Cc1ccc(F)cc1F)CC2	i	100µM*	25.1µM*	70.8µM*	39.6µM*	35.3µM*	1.1%[86.2 µM]	39.6µM*
SMILES	FLuc inh	HEK cytotox	hNpr1 antagonist	3T3 cytotox	NPR1 antag cnf	NPR2 antag	FLuc inh counter	GloSensor cGMP
COc1ccc(S(=O)(=O)NC[C@H]2COCc3nc4cc(C)ccc4n32)cc1	i	?	15.8µM*	?	31.4µM*	31.4µM*	3.4%[86.2 µM]	22.2µM*
CC1(CCCCc2ccccc2)COc2ccc(C(=O)NC3CC3)cc2N1 (centres undefined)	i	?	20µM*	?	35.3µM*	28µM*	-1.3%[86.2 µM]	17.7µM*
Cc1ccc(CNC(=O)C2CCN(c3cc(C(F)(F)F)ncn3)CC2)cc1	i	?	12.6µM*	-24.2%	24.3µM*	21.7µM*	2.5%	19.3µM*
COc1ccc(Cn2c(=O)c(C(=O)N3CCN(C(=O)c4ccccc4C)CC3)nc3cccnc32)cc1	.	-1.2%	.	-18.9%	.	.	.	.
Cc1ccc2c(c1)nc1n2[C@@H](CNS(=O)(=O)Cc2ccccc2)COC1	i	?	22.4µM*	?	35.3µM*	35.3µM*	-1.0%[86.2 µM]	28µM*
CC(=O)c1ccc(N2CCN(C(=O)c3cc4n(n3)CC(c3ccc(Cl)cc3)OC4)CC2)cc1 (centres undefined)	i	?	11.2µM*	?	21.7µM*	24.3µM*	-2.3%	24.3µM*
Cc1cc2c(N3CCC(NCc4noc(C5CCC5)n4)CC3)ncnc2s1	i	?	2µM*	?	1.53µM*	3.06µM*	2.2%	1.72µM*
Cc1ccc(C(=O)N2CCN(C(=O)c3nnn4c3COC(c3ccc(Cl)cc3)C4)CC2)c(C)c1 (centres undefined)	i	?	?	?	21.7µM*	24.3µM*	1.8%	21.7µM*
COc1ccc(OC)c(NC(=O)N2CCCN(C)c3ccccc32)c1	i	?	?	?	?	12.2µM*	0.2%	-1.9%
N#Cc1ccc(CN2CCC3(CC2)CC(=O)c2ccccc2O3)cc1	i	?	28.2µM*	?	31.4µM*	35.3µM*	1.6%[86.2 µM]	25µM*
